Compound activity deposited in PubChem BioAssay by National Center for Advancing Translational Sciences (NCATS).
D1 potentiator: enhances dopamine response at the human D1 receptor; P21728; HEK293 TREx D1 cells, calcium flux, dopamine EC20 potentiation; potentiation, % at 10 µM; 360,000 tested, 0.036% active; AID 504651; in the data active means potentiation above about 30%; further: 0% is about no effect
Target sequence (P21728 whole entry, looked up): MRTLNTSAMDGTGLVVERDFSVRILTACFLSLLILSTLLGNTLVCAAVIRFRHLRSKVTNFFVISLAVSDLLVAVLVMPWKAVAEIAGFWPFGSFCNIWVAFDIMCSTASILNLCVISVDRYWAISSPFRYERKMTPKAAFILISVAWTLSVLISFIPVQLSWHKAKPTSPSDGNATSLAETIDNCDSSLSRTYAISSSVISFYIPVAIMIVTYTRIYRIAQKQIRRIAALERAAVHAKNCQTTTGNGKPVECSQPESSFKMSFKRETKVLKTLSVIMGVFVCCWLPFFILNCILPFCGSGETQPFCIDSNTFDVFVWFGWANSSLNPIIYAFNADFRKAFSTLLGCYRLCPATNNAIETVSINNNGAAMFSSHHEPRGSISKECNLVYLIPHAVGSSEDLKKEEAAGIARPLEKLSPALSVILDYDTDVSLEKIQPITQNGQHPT
D1 agonist: human D1 receptor agonism; P21728; HEK293 T-REx D1 cells, calcium flux, agonist mode; activation, % at 2 µM; 360,000 tested, 1% active; further: 0% is about no effect
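Agonism was scored from calcium flux recorded over 180 s (1 read/s) after pintool compound addition, following a 10-cycle baseline. Cells were inducible force-coupled HEK293 TREx D1, plated overnight at 30 C and loaded with no-wash calcium dye.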
D1 antag: antagonists of human D1 dopamine receptor; HEK293 TREx D1 cells, calcium flux, dopamine EC80; stronger effect = lower value; activity change, negative = inhibition, % at 10 µM; 360,000 tested, 3.2% active; in the data active means activity change below about -30%; further: on the % scale 0 is the no-effect control and ±100 the full control effect
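Antagonism measured as reduced calcium response to an EC80 dopamine addition following 180 s compound pre-read; cells were inducible HEK293 Trex D1 plated overnight at 30 C, read kinetically at 1 cycle/sec.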
TRHR PAM: allosteric enhancers of human TRH receptor | P34981 | TRHR cells, fluo-8 calcium fluorescence, EC20 TRH enhancement | enhancement, % at 2 µM | 360,000 tested, 0.66% active; in the data active means enhancement above about 30%; further: 0% is about no effect
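Enhancer read-out: after compound pinning and an initial kinetic agonist-mode read, an EC20 of TRH (10 nM final) was injected and fluo-8 calcium signal (Ex 480/Em 530) followed at 1 s/cycle for 100 cycles in TRHR-expressing cells.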
TRHR ag: activates the human TRH receptor. TRHR cells, calcium flux fluo-8, FDSS agonist mode. P34981. activation, % at 2 µM. 360,000 tested, 0.18% active. AID 493084; further: 0% is about no effect
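Read-out: compound-evoked intracellular calcium rise in TRHR cells, fluo-8 dye, kinetic FDSS fluorescence at 1 s/cycle following a 10-cycle baseline. Cells cultured overnight before dye loading (30 min–1.5 h, RT).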
* hit, by the source's call; . = no result shown. Hits are enriched below; roughly 4.7% of the tested compounds scored in any of these assays. Unless noted, no stated cut-off is given here; in the data, active means activation above about 30%; inactive means the rest.

SMILES	D1 potentiator	D1 agonist	D1 antag	TRHR PAM	TRHR ag
COc1ccccc1C1CCN(Cc2ccccc2)CC1	-22	-1	-46*	-2	0
CCCOC(=O)/C(=C\c1ccc([N+](=O)[O-])o1)NC(=O)c1ccccc1	-4	2	-2	-3	3
COc1c(Cl)cc(C(=O)Nc2ccccc2C(=O)O)cc1Cl	6	3	-37*	2	0
CCN1CCN(C(=S)Nc2ccc3nc4n(c(=O)c3c2)CCCCC4)CC1	-4	36*	-2	0	0
COc1ccccc1N1CCN(C(=O)CSc2nc(C)c(C)c(=O)[nH]2)CC1	-3	1	-30*	-2	-1
COC(=O)c1ccc(NC(=O)CSc2nc3cc4ccccc4cc3[nH]2)cc1	-3	3	-1	-4	1
O=C(Nc1n[nH]c(C(F)(F)F)n1)C1CC1	-4	3	-34*	-4	-1
COc1cc(OC)cc(C(=O)Nc2ccc3nc(N4CCCCC4)cc(C)c3c2)c1	5	-1	-46*	5	0
COc1cccc(C(=O)Nc2nc3c(s2)CN(C)CC3)c1	-3	99*	9	24	0
Cc1[nH]n(-c2ccccc2)c(=O)c1/C=N/c1ccccn1	-3	1	5	6	1
COc1cccc(OCCNC(=O)Nc2cc(F)c(F)cc2Cl)c1	20	9	-40*	-5	-1
CC(NC(=O)c1ccco1)c1nc(-c2ccc(Cl)cc2)no1 (stereo unspecified)	-7	9	-2	9	0
Cc1ccc(C)c(NC(=O)CSc2cccc3cccnc23)c1	-2	1	6	-9	0
COc1ccccc1N1CCN(S(=O)(=O)c2ccc3c(c2)n(C)c(=O)n3C)CC1	-4	2	-47*	-4	-2
Cc1ccc(Cl)cc1N(C)C(=O)c1cc2ccc3cccnc3c2[nH]1	11	9	-1	6	-2
Cc1onc(-c2ccccc2)c1C(=O)NNC(=S)NC(=O)c1ccc(Br)cc1	-1	134*	12	-4	27
N#Cc1c(SCC(=O)Nc2ccccc2C(F)(F)F)sc2c(O)cc(=O)[nH]c12	-10	2	-33*	1	1
CCc1ccc2oc(-c3ccc(NC(=O)c4cccc(Cl)c4Cl)cc3)nc2c1	0	3	4	5	1
CCCCNC(=S)N(Cc1ccco1)Cc1cc2cc3c(cc2[nH]c1=O)OCCO3	-5	-1	-46*	2	1
Cc1ccc(OCCn2c(-c3ccc(Cl)cc3)nc3ccccc3c2=O)c(C)c1	0	1	6	4	1
CC(OC(=O)c1ccc(NC(=O)CC#N)cc1)C(=O)NC(=O)NC1CCCCC1 (stereo unspecified)	7	4	-32*	0	2
CCOc1ccc(-c2nc(CSCC(=O)NCc3ccc(C)cc3)c(C)o2)cc1	-3	5	0	11	0
CCC(C)c1ccc(OCC(=O)Nc2ccc(-c3nc4ncccc4o3)cc2)cc1 (stereo unspecified)	4	1	16	6	-1
COc1cccc(NC(=O)C(Cc2ccccc2)N2Cc3ccccc3C2=O)c1 (stereo unspecified)	2	1	-1	3	0
O=[N+]([O-])c1ccc2nc(NS(=O)(=O)c3ccccc3[N+](=O)[O-])sc2c1	.	68*	-39*	-6	6
SMILES	D1 potentiator	D1 agonist	D1 antag	TRHR PAM	TRHR ag
Cc1ccc(Cc2cnc(NC(=O)c3ccco3)s2)cc1	-2	2	.	11	2
COC(=O)c1ccc(NC(=O)CSc2cn(CC(=O)N3CCCCCC3)c3ccccc23)cc1	-5	3	-19	-3	0
CSCCCNC(=S)Nc1ccc(N2CCOCC2)cc1N1CCOCC1	-10	1	6	-3	1
CCCNC(=O)c1ccc2c(c1)CCN2S(C)(=O)=O	-4	1	.	-2	1
O=C(CNC(=O)c1ccccc1)NC1(C(=O)NC2CCCC2)CCCCC1	0	0	2	-5	0
COc1ccc(/C=C/C(=O)NC(=S)NCC2CCCO2)cc1 (stereo unspecified)	-18	5	-48*	-6	1
CCC(CC)C(=O)Nc1nc2c(s1)CC(C)CC2 (stereo unspecified)	-1	33*	-20	1	2
Cc1ccc(Sc2ccc(N3CCC(C(=O)Nc4cc(C)cc(C)c4)CC3)nn2)cc1	6	-1	-48*	12	0
Cc1cccc(C)c1NC(=O)CN(C)C(C)C(=O)NCC(=O)Nc1ccc(F)c(F)c1F (stereo unspecified)	3	-1	12	-6	0
O=S(=O)(c1ccc2c(c1)OCCO2)N1CCN(S(=O)(=O)c2ccc(F)c(F)c2F)CC1	2	1	9	1	-1
c1ccc(-n2c(Sc3cnccn3)nnc2-c2cccs2)cc1	-3	2	11	31*	-1
CCOC(=O)C1CCCN(C(=O)c2cc(-c3ccc(C)cc3)on2)C1 (stereo unspecified)	-9	1	-49*	-4	0
Cc1ccc(C)c(S(=O)(=O)c2nnn3c2nc(NC2CCCC2)c2sccc23)c1	-5	2	-24	-8	0
Cc1ccc(S(=O)(=O)c2c(Nc3ccc(C)c(C)c3)sc(C(=O)c3ccc4c(c3)OCO4)c2N)cc1	6	68*	-23	-18	6
O=c1oc2cc(O)ccc2cc1S(=O)(=O)c1ccccc1	7	0	20	5	-1
CS(=O)(=O)N(CC(=O)NCCc1ccccc1)C1CCCCC1	0	-2	.	40*	0
O=C(Nc1ccc(Cl)cc1)c1ccc2c(=O)n3c(nc2c1)CCCCC3	-16	12	-59*	-8	-1
N#Cc1ccccc1CSc1nnc(-c2ccccc2)o1	0	-1	12	0	0
Cc1sc2ncnc(NCC(c3ccco3)N(C)C)c2c1C (stereo unspecified)	-6	10	-35*	-15	0
COc1ccc(CNc2nc(-c3ccccc3)nn2C(=O)c2cccs2)cc1	0	37*	9	-6	9
CC(=O)N1CCOc2ccc(S(=O)(=O)NCc3ccccc3Cl)cc21	-4	1	-32*	0	0
